{"source": "PubChem BioAssay (EPA / NIEHS)", "note": "Activity calls are given as the source filed them. The calls were made as follows: active = hit-call score of the fitted dose curve at least 0.9, where 1 is the maximum; inactive = score below 0.9.", "data": [{"test": "CCTE_Shafer_MEA_acute_burst_percentage_mean: CCTE's Neural Acute Assay for Percentage of Spikes in a Burst, Shafer Lab (AID 2284017);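 as to AC50: curve fitted for loss of signal so potency reflects decreased burst percentage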", "procedure": "CCTE_Shafer_MEA_acute assay is conducted using Axion Biosystems 48 well microelectrode array (MEA) plates and Maestro recording system. Each well of the MEA plate contains a grid of 16 microelectrodes embedded in the culture surface. Electrically active cells, such as neurons, can be cultured over the electrodes, and electrical activity in these cells can be recorded extracellularly. The spontaneous firing of neurons is captured from each electrode on a microsecond timescale providing both temporally and spatially precise data. […] The CCTE_Shafer_MEA_acute assay uses primary cultures of rat cortical neurons. As these cultures mature over time, neural networks develop functional activity and form cohesive networks in which electrical activity can be highly coordinated. Baseline 40-minute recordings are made on days post-plating 13 or 15, followed by a secondary 40-minute recording after chemical exposure.CCTE_Shafer_MEA_acute_burst_percentage_mean is a component of the CCTE_Shafer_MEA_acute assay. It measures the percentage of spikes (action potential firing) in a single-electrode burst (temporally-clustered groups of spikes) as the number of spikes in bursts divided by the total number of spikes during a recording in a microelectrode array (MEA) using Axion Biosystems Maestro 768 channel amplifier with the AxIS adaptive spike detector. The average of the burst percentages across electrodes is calculated to report a well-level value. The recordings before and after chemical treatment are used to calculate a percent change in the mean burst percentage in each well.Data from the assay component CCTE_Shafer_MEA_acute_burst_percentage_mean was analyzed into 1 assay endpoint. This assay endpoint, CCTE_Shafer_MEA_acute_burst_percentage_mean, was analyzed in the negative analysis fitting direction relative to DMSO as the negative control and baseline of activity. Using a type of functional reporter, gain or loss-of-signal activity can be used to understand electrical activity.\nSpontaneous activity in the cortical cultures was recorded using an Axion Biosystems Maestro 768 channel amplifier and Axion Integrated Studios (AxIS) v1.8 (or later) software. The amplifier recorded from all channels simultaneously (gain = 1200 x; sampling rate = 12.5 kHz/channel): raw signals were filtered with a Butterworth band-pass filter (300-5000 Hz), which filters out slower local field potentials leaving only fast potentials, i.e., \"spikes\", arising from extracellular currents associated with action potentials (Pine 2006; Wheeler and Nam 2011). On-line spike detection of filtered signals was conducted with the AxIS adaptive spike detector, using a threshold of 8x the root mean squared (rms) noise on each channel. Any electrodes with rms noise levels greater than 5 uV were grounded (e.g., no data were recorded). Once grounded, an electrode was grounded for the duration of the experiment. All recordings were conducted at 37 C. Wells were deemed usable if on the day of the exposure >/= 10 electrodes were active (defined as >/= 5 spikes/min). On DIV 13 or 15, a minimum of three wells from one cortical culture preparation were treated with each compound (0.03-40 uM). Prior to recording baseline activity, each mwMEA plate was placed in the Maestro at 37 C and allowed to sit for 20 min while firing rates stabilized. Baseline activity (40 min) was recorded before the addition of each compound. An additional 40 min of spontaneous activity was recorded in the presence of each compound. Changes in network parameters relative to baseline were assessed following compound treatment.", "values": [{"smiles": "CC(=O)[O][Hg][c]1ccccc1", "AC50": "1.13 µM (active)"}, {"smiles": "O=C(O)C(Cl)(Cl)Cl", "outcome": "inactive"}, {"smiles": "ClC1(Cl)C2(Cl)C3(Cl)C4(Cl)C(Cl)(Cl)C5(Cl)C3(Cl)C1(Cl)C5(Cl)C24Cl", "note": "(centres undefined)", "outcome": "inactive"}, {"smiles": "CC(=O)OC(c1ccccc1)C(Cl)(Cl)Cl", "note": "(centres undefined)", "AC50": "15 µM (active)"}, {"smiles": "O=C(O)C(F)(F)C(F)(F)C(F)(F)C(F)(F)C(F)(F)C(F)(F)C(F)(F)C(F)(F)C(F)(F)C(F)(F)F", "outcome": "inactive"}, {"smiles": "CCCCCCCCc1ccc(O)cc1", "AC50": "12.7 µM (active)"}, {"smiles": "C[C@]12CCC(=O)C[C@@H]1CC[C@@H]1[C@@H]2CC[C@]2(C)[C@@H](O)CC[C@@H]12", "AC50": "30.5 µM (active)"}, {"smiles": "CC(C)(c1ccccc1)c1ccc(O)c(C(C)(C)c2ccccc2)c1", "AC50": "7.18 µM (active)"}, {"smiles": "CCC(C)(C)c1ccc(O)c(C(C)(C)CC)c1", "AC50": "7.93 µM (active)"}, {"smiles": "CC(C)(C)c1cc(O)ccc1O", "AC50": "20 µM (active)"}, {"smiles": "COC(=O)Cc1ccccc1", "outcome": "inactive"}, {"smiles": "C=C(C)C(=O)[O][Sn]([CH2]CCC)([CH2]CCC)[CH2]CCC", "AC50": "0.0833 µM (active)"}, {"smiles": "CCC(=O)C(CC(C)N(C)C)(c1ccccc1)c1ccccc1", "note": "(centres undefined)", "AC50": "26.2 µM (active)"}, {"smiles": "CC(C)(C)CC(C)(C)c1ccc(O)cc1", "outcome": "inactive"}, {"smiles": "O=C(Nc1ccc2[nH]ccc2c1)c1cc2cc(F)ccc2n1Cc1cccc(F)c1", "outcome": "inactive"}, {"smiles": "CCOP(=S)(OCC)SCSP(=S)(OCC)OCC", "AC50": "20 µM (active)"}, {"smiles": "CC(C)(OO)c1ccccc1", "outcome": "inactive"}, {"smiles": "O=C1C2(Cl)C3(Cl)C4(Cl)C(Cl)(Cl)C5(Cl)C3(Cl)C1(Cl)C5(Cl)C24Cl", "note": "(centres undefined)", "AC50": "9.9 µM (active)"}, {"smiles": "CCN1CCC2(CC1)COc1cc3c(cc12)N(C(=O)c1ccc(-c2ccc(-c4nnc(C)o4)cc2C)cc1)CC3", "AC50": "27.3 µM (active)"}]}]}
